# According to the supplement of paper PMC12669032:
# Unmarked numbers belong to inactive results.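 The calls were made as follows: active = AUC reduced over 20% with Padj below 0.05 in at least 2 of 3 replicates; inactive = otherwise.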
# Legend:
# Assay in all cases: growth AUC relative to DMSO control (median of replicates) (fraction); higher = more growth (less inhibition), active = hit call of the paper
# Settings in all cases: 20 µM; 24 h
# Akkermansia muciniphila = tested on: Akkermansia muciniphila
# Method in brief: (§1)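 Hourly OD600 readings over 24 h tracked anaerobic gut bacterial monocultures grown at 37 °C in mGAM from OD600 0.05 with 20 µM compound (1% DMSO). After the minimum OD was set to 0, area under the growth curve was normalised to the plate median of solvent-only wells, or to row and column medians on the industrial chemical plate. Values are medians of three biological replicates grown on separate days.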
# Bacteroides caccae = tested on: Bacteroides caccae
# Method in brief: as §1
# Bacteroides clarus = tested on: Bacteroides clarus
# Method in brief: as §1
# Bacteroides dorei = tested on: Bacteroides dorei
# Method in brief: as §1
# Bacteroides stercoris = tested on: Bacteroides stercoris
# Method in brief: as §1
# [1] = tested on: Bacteroides thetaiotaomicron
# Method in brief: as §1
# Bacteroides uniformis = tested on: Bacteroides uniformis
# Method in brief: as §1
# [2] = tested on: Bifidobacterium longum subsp. longum
# Method in brief: as §1
# Clostridium difficile = tested on: Clostridium difficile
# Method in brief: as §1
# Collinsella aerofaciens = tested on: Collinsella aerofaciens
# Method in brief: as §1
Compound,growth AUC (Akkermansia muciniphila),growth AUC (Bacteroides caccae),growth AUC (Bacteroides clarus),growth AUC (Bacteroides dorei),growth AUC (Bacteroides stercoris),growth AUC [1],growth AUC (Bacteroides uniformis),growth AUC [2],growth AUC (Clostridium difficile),growth AUC (Collinsella aerofaciens)
COC(=O)Nc1cccc(OC(=O)Nc2cccc(C)c2)c1,0.871,0.991,0.983,1.02,0.99,1.01,0.994,1.03,1.02,0.926
O=C(O)C(F)(F)C(F)(F)C(F)(F)C(F)(F)C(F)(F)C(F)(F)C(F)(F)C(F)(F)F,1.01,1,1.02,1.03,1.08,1.07,1.02,1.03,0.997,0.997
COC(=O)Nc1nc2ccccc2[nH]1,0.927,1.01,0.991,1.01,0.957,1.04,0.988,1.01,1.06,1.03
"ClC1=C(Cl)C2(Cl)[C@H]3[C@@H]4O[C@@H]4[C@H](Cl)[C@H]3C1(Cl)C2(Cl)Cl (single isomer, unassigned; isomer b)",1.29,0.98,0.973,0.933,0.752,0.96,0.89,1.19,1.01,0.957
OC(Cc1ccccc1Cl)(Cn1[nH]cnc1=S)C1(Cl)CC1 (stereo not given),1.02,0.971,0.856,0.91,1.04,0.821,0.805,0.842,0.985,1.04
CC(Oc1ccc(Cl)cc1Cl)C(=O)O (stereo not given),1.09,1.02,0.987,0.942,0.981,1,0.979,1.04,1.01,0.976
Nc1cnn(-c2ccccc2)c(=O)c1Cl,0.895,1.01,0.992,0.995,1.12,1.01,0.997,0.936,1.03,1
Clc1ccc(Cl)cc1,1.01,0.991,0.989,0.899,1.08,1.01,1.01,1.07,0.987,0.972
Oc1cccc2cccnc12,0.981,0.994,1.01,0.993,1.12,0.984,0.988,1.14,0.959,0.963
Clc1ccccc1-c1nnc(-c2ccccc2Cl)nn1,0.748,0.892,0.969,0.974,1.25,0.999,0.974,0.825,0.997,0.942
CCC(CC)Nc1c([N+](=O)[O-])cc(C)c(C)c1[N+](=O)[O-],1.03,0.888,0.942,0.91,0.86,0.96,0.954,1,0.962,0.909
CCNc1nc(Cl)nc(NCC)n1,0.894,1,1.01,1.02,1.02,1.01,1.01,1.05,1.01,1.04
Clc1ccc(C(c2ccc(Cl)cc2)C(Cl)Cl)cc1,1.03,0.927,0.899,0.888,0.662 (active),0.933,0.984,1.06,1.03,0.873
BrCCBr,1.11,0.998,1.01,1.02,1.17,0.987,1,1.03,0.997,0.995
COC(=O)C1(O)c2ccccc2-c2ccccc21,0.893,1.03,0.97,1,1.01,0.981,0.984,0.996,0.991,1.03
